Results taken from PMC7862700, “An all-to-all approach to the identification of sequence-specific readers for epigenetic DNA modifications on cytosine”.

What was measured:
Assay in all cases: DAPPL (digital affinity profiling via proximity ligation, sequencing); 10 mM Tris-HCl pH 7.5, 50 mM NaCl, 1 mM DTT, 4% glycerol, room temperature, 30 min; GST-TFs on glutathione beads, 16-mer random dsDNA library, 0.1% formaldehyde crosslink after washing; high values mean tight binding
FEV = target: T1, FEV (Homo sapiens, UniProt Q99581 1-238); details: protein: recombinant; tags: N-terminal GST; dsDNA, one strand shown
T1 sequence: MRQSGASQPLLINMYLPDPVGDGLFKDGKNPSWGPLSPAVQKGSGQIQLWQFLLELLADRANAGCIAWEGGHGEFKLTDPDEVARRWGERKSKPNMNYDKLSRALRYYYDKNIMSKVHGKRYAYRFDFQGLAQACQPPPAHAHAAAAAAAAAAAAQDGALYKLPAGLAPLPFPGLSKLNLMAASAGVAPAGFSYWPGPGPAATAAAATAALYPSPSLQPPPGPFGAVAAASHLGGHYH
Method in brief: (§1)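 Yeast served to express human transcription factors as GST fusions, which were then captured on glutathione beads and labelled with DNA barcodes. Pooled with a tag-only sample, they were incubated with 200 nmole of a 16-mer random double-stranded DNA library for 30 min at room temperature in Tris/NaCl/DTT/glycerol buffer, washed, crosslinked with 0.1% formaldehyde, ligated by proximity, amplified by PCR and sequenced. Dividing each hexamer's read frequency for a factor by its frequency for the tag-only sample gives the binding signal.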

ETV5 = ETV5 (Homo sapiens, UniProt P41161 1-510); details: protein: recombinant; tags: N-terminal GST; dsDNA, one strand shown
Method in brief: as §1

HSF1 = HSF1 (Homo sapiens, UniProt Q00613 1-529); details: protein: recombinant; tags: N-terminal GST; chain copies: 3; dsDNA, one strand shown
Method in brief: as §1

SPIC = target: T2, SPIC (Homo sapiens, UniProt Q8N5J4 1-248); details: protein: recombinant; tags: N-terminal GST; dsDNA, one strand shown
T2 sequence: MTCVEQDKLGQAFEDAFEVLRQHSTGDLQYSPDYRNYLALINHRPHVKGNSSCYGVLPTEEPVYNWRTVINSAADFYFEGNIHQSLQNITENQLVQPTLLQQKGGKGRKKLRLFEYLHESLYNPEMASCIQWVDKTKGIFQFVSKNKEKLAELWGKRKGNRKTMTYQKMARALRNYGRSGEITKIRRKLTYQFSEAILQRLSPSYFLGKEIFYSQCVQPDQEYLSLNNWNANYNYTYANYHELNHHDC
Method in brief: as §1

ELF4 = ELF4 (Homo sapiens, UniProt Q99607 1-663); details: protein: recombinant; tags: N-terminal GST; dsDNA, one strand shown
Method in brief: as §1

ELK4 = target: T3, ELK4 (Homo sapiens, UniProt P28324-2 1-405); details: protein: recombinant; tags: N-terminal GST; dsDNA, one strand shown
T3 sequence: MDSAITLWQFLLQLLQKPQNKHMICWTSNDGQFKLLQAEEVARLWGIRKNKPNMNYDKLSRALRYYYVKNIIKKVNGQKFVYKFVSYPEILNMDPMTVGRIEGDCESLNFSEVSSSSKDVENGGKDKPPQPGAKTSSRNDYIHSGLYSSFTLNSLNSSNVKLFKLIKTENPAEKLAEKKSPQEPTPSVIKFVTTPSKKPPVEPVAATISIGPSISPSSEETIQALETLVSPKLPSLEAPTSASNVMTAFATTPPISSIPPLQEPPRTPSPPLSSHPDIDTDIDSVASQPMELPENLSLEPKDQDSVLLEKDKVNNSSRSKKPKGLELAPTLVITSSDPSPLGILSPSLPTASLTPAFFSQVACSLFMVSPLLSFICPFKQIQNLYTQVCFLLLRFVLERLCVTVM
Method in brief: as §1

ETV2 = target: T4, ETV2 (Homo sapiens, UniProt O00321 1-342); details: protein: recombinant; tags: N-terminal GST; dsDNA, one strand shown
T4 sequence: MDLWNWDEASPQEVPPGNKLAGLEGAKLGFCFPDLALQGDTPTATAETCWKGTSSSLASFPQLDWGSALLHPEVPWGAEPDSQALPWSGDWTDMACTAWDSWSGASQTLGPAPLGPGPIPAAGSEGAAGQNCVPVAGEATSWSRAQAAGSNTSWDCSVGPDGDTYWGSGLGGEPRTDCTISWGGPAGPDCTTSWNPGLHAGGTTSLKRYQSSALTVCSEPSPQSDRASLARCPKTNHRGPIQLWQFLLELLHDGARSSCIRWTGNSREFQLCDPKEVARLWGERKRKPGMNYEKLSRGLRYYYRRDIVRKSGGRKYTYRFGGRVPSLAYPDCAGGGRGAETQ
Method in brief: as §1

ELF3 = target: T5, ELF3 (Homo sapiens, UniProt P78545 1-371); details: protein: recombinant; tags: N-terminal GST; dsDNA, one strand shown
T5 sequence: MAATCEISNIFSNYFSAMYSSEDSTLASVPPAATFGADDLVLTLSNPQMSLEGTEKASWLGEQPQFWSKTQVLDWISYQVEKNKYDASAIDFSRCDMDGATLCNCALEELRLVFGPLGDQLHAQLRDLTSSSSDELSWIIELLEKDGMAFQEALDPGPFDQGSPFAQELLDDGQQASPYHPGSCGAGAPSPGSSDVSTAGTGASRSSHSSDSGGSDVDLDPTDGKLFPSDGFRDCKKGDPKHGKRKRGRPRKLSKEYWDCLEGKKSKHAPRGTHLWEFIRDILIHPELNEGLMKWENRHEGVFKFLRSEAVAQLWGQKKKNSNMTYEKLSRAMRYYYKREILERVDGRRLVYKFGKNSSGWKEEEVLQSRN
Method in brief: as §1

ETV1 = ETV1 (Homo sapiens, UniProt P50549 1-477); details: protein: recombinant; tags: N-terminal GST; dsDNA, one strand shown
Method in brief: as §1

ERF = target: T6, ERF (Homo sapiens, UniProt P50548 1-548); details: protein: recombinant; tags: N-terminal GST; dsDNA, one strand shown
T6 sequence: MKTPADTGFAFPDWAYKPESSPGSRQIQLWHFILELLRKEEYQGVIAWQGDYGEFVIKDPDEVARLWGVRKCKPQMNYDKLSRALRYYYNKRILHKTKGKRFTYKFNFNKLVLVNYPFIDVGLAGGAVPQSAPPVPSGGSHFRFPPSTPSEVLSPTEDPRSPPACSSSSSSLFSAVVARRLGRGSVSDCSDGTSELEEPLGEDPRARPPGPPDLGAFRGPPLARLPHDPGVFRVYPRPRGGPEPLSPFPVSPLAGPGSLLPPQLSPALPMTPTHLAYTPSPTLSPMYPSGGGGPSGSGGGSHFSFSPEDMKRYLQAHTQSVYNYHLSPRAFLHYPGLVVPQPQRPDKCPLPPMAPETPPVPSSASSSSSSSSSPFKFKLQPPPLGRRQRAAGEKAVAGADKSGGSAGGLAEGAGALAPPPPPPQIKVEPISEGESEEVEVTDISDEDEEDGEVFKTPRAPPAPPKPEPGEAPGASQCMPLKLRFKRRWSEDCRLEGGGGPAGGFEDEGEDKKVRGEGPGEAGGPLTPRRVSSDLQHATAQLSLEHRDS
Method in brief: as §1

ETV3L = target: T7, ETV3L (Homo sapiens, UniProt Q6ZN32 1-361); details: protein: recombinant; tags: N-terminal GST; dsDNA, one strand shown
T7 sequence: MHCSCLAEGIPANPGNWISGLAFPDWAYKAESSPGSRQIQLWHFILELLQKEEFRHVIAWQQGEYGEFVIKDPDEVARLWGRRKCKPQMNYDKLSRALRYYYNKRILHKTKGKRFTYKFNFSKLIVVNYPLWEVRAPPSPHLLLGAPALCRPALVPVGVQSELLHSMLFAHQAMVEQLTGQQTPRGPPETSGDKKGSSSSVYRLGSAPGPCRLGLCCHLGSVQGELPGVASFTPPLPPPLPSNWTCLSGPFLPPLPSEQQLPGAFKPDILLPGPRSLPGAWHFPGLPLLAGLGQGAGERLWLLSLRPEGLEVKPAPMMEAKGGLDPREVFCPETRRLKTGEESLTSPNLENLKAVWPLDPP
Method in brief: as §1

ETS2 = target: T8, ETS2 (Homo sapiens, UniProt P15036 1-469); details: protein: recombinant; tags: N-terminal GST; dsDNA, one strand shown
T8 sequence: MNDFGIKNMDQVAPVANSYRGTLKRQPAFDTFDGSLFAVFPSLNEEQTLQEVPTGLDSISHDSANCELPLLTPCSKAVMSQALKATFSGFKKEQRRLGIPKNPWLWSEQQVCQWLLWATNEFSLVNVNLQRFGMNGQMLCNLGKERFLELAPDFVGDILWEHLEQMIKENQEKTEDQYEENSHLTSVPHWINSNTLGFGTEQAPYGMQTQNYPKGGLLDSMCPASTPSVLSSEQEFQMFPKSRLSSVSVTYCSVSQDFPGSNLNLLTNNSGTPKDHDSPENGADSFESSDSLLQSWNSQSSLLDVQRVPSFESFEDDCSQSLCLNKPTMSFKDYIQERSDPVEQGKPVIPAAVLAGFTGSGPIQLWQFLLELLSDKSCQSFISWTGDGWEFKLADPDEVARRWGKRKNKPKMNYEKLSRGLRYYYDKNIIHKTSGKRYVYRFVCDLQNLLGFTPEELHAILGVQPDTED
Method in brief: as §1

SPDEF = target: T9, SPDEF (Homo sapiens, UniProt O95238 1-335); details: protein: recombinant; tags: N-terminal GST; dsDNA, one strand shown
T9 sequence: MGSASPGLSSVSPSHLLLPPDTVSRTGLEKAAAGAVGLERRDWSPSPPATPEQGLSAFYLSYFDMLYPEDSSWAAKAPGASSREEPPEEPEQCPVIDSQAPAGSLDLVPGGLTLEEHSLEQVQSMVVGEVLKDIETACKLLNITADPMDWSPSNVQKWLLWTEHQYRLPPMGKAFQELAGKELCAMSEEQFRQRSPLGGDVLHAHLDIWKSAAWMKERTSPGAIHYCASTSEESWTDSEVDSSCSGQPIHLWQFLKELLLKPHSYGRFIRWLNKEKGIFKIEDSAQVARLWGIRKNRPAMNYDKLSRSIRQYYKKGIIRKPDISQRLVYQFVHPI
Method in brief: as §1

ETV7 = target: T10, ETV7 (Homo sapiens, UniProt Q9Y603 1-341); details: protein: recombinant; tags: N-terminal GST; dsDNA, one strand shown
T10 sequence: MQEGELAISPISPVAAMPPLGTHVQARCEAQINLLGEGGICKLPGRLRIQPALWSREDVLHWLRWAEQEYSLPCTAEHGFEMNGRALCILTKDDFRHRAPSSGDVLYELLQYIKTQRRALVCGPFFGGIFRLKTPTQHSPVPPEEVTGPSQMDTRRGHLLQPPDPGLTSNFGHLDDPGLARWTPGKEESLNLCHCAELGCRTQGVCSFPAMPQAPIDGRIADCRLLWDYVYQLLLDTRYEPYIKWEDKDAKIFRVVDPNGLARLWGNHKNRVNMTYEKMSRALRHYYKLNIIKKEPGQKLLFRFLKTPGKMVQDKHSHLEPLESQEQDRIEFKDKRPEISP
Method in brief: as §1

ELF5 = target: T11, ELF5 (Homo sapiens, UniProt Q9UKW6-2 1-255); details: protein: recombinant; tags: N-terminal GST; dsDNA, one strand shown
T11 sequence: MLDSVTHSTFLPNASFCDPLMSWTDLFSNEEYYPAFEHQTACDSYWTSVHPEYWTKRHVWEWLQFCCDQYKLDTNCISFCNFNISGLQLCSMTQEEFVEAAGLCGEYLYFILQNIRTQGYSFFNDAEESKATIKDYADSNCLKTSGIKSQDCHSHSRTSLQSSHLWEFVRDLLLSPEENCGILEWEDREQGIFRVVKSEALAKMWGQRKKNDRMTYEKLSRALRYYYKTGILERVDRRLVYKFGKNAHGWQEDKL
Method in brief: as §1

ETV3 = target: T12, ETV3 (Homo sapiens, UniProt P41162-2 1-143); details: protein: recombinant; tags: N-terminal GST; dsDNA, one strand shown
T12 sequence: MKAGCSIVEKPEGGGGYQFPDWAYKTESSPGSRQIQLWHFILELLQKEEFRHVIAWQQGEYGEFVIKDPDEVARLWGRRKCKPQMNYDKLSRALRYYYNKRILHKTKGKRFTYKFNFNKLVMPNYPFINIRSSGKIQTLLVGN
Method in brief: as §1

ETV6 = ETV6 (Homo sapiens, UniProt P41212 1-452); details: protein: recombinant; tags: N-terminal GST; dsDNA, one strand shown
Method in brief: as §1

Sequence of HSF1 (Q00613 whole entry): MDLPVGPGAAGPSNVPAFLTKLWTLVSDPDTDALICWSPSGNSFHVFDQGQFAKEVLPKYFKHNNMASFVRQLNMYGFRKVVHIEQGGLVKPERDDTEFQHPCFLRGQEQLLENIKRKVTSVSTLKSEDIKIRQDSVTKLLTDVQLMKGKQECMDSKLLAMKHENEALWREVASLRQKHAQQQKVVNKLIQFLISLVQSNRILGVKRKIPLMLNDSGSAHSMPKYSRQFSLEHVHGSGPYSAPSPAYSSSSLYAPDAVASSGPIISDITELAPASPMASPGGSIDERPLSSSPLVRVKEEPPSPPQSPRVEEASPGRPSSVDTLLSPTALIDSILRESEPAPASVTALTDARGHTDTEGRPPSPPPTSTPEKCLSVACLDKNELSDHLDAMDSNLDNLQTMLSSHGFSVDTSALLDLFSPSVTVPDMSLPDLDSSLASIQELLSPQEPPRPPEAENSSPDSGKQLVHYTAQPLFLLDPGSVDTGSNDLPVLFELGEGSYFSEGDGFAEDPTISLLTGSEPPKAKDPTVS
Sequence of ETV5 (P41161 whole entry): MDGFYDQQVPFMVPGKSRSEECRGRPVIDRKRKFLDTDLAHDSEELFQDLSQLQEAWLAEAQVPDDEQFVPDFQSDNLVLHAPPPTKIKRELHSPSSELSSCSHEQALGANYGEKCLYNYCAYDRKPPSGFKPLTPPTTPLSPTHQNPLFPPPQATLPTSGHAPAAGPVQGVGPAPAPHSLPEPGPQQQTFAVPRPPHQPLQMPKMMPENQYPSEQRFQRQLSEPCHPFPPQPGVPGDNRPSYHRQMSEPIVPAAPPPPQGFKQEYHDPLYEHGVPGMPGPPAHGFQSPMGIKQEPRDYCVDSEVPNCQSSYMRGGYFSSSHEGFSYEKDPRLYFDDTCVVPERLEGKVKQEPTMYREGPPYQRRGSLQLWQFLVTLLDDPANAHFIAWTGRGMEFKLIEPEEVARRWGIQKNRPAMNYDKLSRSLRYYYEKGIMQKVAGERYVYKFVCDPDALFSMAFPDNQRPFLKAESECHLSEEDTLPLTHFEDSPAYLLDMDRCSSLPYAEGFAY
Sequence of ETV6 (P41212 whole entry): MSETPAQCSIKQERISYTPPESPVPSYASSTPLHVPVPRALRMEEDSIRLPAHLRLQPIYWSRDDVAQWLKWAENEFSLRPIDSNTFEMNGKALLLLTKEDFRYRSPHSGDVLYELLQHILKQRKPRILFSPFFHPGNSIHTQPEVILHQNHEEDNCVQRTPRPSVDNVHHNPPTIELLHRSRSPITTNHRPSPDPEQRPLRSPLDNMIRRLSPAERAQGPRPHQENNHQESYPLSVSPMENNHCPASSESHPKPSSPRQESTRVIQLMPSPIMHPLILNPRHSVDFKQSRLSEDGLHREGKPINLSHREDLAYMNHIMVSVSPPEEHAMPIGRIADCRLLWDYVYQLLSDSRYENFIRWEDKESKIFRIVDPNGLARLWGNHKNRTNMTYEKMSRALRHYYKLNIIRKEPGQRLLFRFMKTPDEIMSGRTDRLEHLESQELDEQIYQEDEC
Sequence of ELF4 (Q99607 whole entry): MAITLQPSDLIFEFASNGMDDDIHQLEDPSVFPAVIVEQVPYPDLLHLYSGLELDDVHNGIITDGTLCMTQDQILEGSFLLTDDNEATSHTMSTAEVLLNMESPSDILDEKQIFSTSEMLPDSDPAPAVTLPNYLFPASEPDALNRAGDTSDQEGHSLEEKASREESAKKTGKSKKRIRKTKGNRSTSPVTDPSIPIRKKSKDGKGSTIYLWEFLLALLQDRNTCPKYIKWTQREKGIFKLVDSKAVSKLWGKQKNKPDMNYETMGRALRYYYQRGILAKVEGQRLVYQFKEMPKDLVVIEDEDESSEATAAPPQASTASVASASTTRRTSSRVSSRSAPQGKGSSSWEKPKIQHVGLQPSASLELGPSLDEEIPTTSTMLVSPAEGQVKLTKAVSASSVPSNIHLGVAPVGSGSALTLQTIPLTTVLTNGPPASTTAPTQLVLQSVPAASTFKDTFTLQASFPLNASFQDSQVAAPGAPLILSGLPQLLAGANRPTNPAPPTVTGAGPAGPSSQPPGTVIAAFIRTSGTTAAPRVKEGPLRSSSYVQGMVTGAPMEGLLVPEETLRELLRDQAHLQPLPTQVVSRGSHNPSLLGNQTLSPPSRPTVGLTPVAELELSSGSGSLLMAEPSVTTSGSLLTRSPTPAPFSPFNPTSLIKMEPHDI
Sequence of ETV1 (P50549 whole entry): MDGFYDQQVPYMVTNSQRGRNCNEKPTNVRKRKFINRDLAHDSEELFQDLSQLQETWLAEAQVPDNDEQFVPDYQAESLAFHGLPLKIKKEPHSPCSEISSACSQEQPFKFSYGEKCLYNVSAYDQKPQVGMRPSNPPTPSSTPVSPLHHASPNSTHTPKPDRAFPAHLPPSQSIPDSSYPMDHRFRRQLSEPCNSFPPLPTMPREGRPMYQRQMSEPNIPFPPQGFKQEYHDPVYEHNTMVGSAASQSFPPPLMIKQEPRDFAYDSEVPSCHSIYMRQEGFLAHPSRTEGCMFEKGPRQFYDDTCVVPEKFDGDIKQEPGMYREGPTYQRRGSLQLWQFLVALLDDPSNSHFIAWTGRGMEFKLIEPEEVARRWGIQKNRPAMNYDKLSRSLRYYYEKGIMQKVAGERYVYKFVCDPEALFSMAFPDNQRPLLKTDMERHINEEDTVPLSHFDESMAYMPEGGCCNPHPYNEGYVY

Row | Sequence | binding signal (FEV) | binding signal (ETV5) | binding signal (HSF1) | binding signal (SPIC) | binding signal (ELF4) | binding signal (ELK4) | binding signal (ETV2) | binding signal (ELF3) | binding signal (ETV1) | binding signal (ERF) | binding signal (ETV3L) | binding signal (ETS2) | binding signal (SPDEF) | binding signal (ETV7) | binding signal (ELF5) | binding signal (ETV3) | binding signal (ETV6)
1 | CCATTC | 1.06 fold enrichment (6-mer frequency, TF over GST control) | 1.11 fold enrichment (6-mer frequency, TF over GST control) | 1.15 fold enrichment (6-mer frequency, TF over GST control) | 1.14 fold enrichment (6-mer frequency, TF over GST control) | 1.18 fold enrichment (6-mer frequency, TF over GST control) | 1.22 fold enrichment (6-mer frequency, TF over GST control) | 1.25 fold enrichment (6-mer frequency, TF over GST control) | 1.05 fold enrichment (6-mer frequency, TF over GST control) | 1.14 fold enrichment (6-mer frequency, TF over GST control) | 1.14 fold enrichment (6-mer frequency, TF over GST control) | 1.06 fold enrichment (6-mer frequency, TF over GST control) | 1.13 fold enrichment (6-mer frequency, TF over GST control) | 1.13 fold enrichment (6-mer frequency, TF over GST control) | 1.16 fold enrichment (6-mer frequency, TF over GST control) | 1.11 fold enrichment (6-mer frequency, TF over GST control) | 1.1 fold enrichment (6-mer frequency, TF over GST control) | 1.12 fold enrichment (6-mer frequency, TF over GST control)
2 | CATTTC | 2.2 fold enrichment (6-mer frequency, TF over GST control) | 1.95 fold enrichment (6-mer frequency, TF over GST control) | 1.13 fold enrichment (6-mer frequency, TF over GST control) | 1.88 fold enrichment (6-mer frequency, TF over GST control) | 1.73 fold enrichment (6-mer frequency, TF over GST control) | 1.66 fold enrichment (6-mer frequency, TF over GST control) | 1.78 fold enrichment (6-mer frequency, TF over GST control) | 1.61 fold enrichment (6-mer frequency, TF over GST control) | 1.84 fold enrichment (6-mer frequency, TF over GST control) | 1.72 fold enrichment (6-mer frequency, TF over GST control) | 1.81 fold enrichment (6-mer frequency, TF over GST control) | 1.87 fold enrichment (6-mer frequency, TF over GST control) | 1.75 fold enrichment (6-mer frequency, TF over GST control) | 1.68 fold enrichment (6-mer frequency, TF over GST control) | 2.15 fold enrichment (6-mer frequency, TF over GST control) | 1.87 fold enrichment (6-mer frequency, TF over GST control) | 2.02 fold enrichment (6-mer frequency, TF over GST control)
